The nature of assay [1]: polyglutamine aggregate formation blockers (AID 1604). The conditions noted are these: polyglutamine-induced protein aggregation inhibition assay; stronger effect = higher value; tested at 2.5 µM.
Assay [2] in a line: glutamate transport activators, MN-1 cells, MN-1 cell line (AID 1612).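 Also: tested at 1 µM final; 0% = mean of DMSO vehicle wells on each plate; positive means more glutamate uptake than control and negative means less.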 The settings on record: MN-1 motor neuron cells, stronger effect = higher value.
Assay [3] can be described thus: 75Q-TubH aggregate inhibition, S. cerevisiae, yeast (AID 1616). The conditions noted are these: S. cerevisiae 75Q-TubH polyglutamine aggregation suppression; stronger effect = higher value.
Assay [4] relates to Hepatitis C virus NS3 helicase. In words: blockers of NS3h binding to ssDNA – biochemical, fluorescence polarization, LOPAC1280 library, primary screen (AID 687035; in the data active = inhibition above about 37%). The settings on record: Purified HCV NS3 helicase, Cy5-dT15 ssDNA binding fluorescence polarization; stronger effect = higher value; concentration not given here. Background: In fluorescence polarisation assays a small probe gives low polarisation when free and higher when bound to something large.

Assay [5] can be described thus: compounds altering Cy5-DNA-NS3h complex signal – biochemical, LOPAC1280, artefact control for HCV NS3 helicase inhibitor project (AID 687037). The settings on record: Cy5-DNA-NS3h complex fluorescence interference counterscreen. For orientation: Counterscreens check selectivity or assay interference.
Assay [6] in a line: chitosan synthesis blockers in C. neoformans – flow cytometry, Cibacron Brilliant Red staining (AID 1347148).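 Also: compound exposure lasted three days at 37 degrees C.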 The conditions noted are these: Cryptococcus neoformans chitosan, stronger effect = lower value; at 10 µM unless noted.
Assay [7] can be described thus: GFP-Q80 aggregate reduction, neuronal-like cells, cell-based, NGF-treated PC12, GFPQ80 (AID 1614).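 Also: lower means fewer inclusions and 0 means no inclusions at all.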 The settings on record: PC12 NGF-treated GFP-polyQ80 inclusion reduction.

The source of these data is PubChem BioAssay.

The source made the active and inactive calls. Unless noted, no rule for the calls is given here.

Consider `Clc1cc(Cl)c(OCC#CI)cc1Cl`, for which the inhibition of aggregation in assay [1] was found to be 58.5%. The compound further showed a glutamate uptake change in assay [2] of 15.9%. The aggregation suppression score in assay [3] is -0.184.
By inhibition is commonly meant the share of the control response that was lost under treatment. For `O=C1NCN(c2ccccc2)C12CCN(CCCC(c1ccc(F)cc1)c1ccc(F)cc1)CC2`, the inhibition in assay [4] was 0% (inactive). The fluorescence ratio (interference) in assay [5] is 1 (inactive). Further, the fold fluorescence in assay [6] is 5.05 [at 105.1 µM] (inactive).
`CCOc1ccccc1OCC1CNCCO1` (stereo not given) returned an inhibition of aggregation in assay [1] of 12.9%. The glutamate uptake change in assay [2] is 20.1%. Also, the inclusion score in assay [7] stood at 2. In assay [3], this compound had an aggregation suppression score of 1.38.
